Among the data in the supplement of paper PMC10681739 are ETS1 binding intensity values, retold here.

In the assay the target is T1, ETS1 (UniProt P14921).
T1 sequence: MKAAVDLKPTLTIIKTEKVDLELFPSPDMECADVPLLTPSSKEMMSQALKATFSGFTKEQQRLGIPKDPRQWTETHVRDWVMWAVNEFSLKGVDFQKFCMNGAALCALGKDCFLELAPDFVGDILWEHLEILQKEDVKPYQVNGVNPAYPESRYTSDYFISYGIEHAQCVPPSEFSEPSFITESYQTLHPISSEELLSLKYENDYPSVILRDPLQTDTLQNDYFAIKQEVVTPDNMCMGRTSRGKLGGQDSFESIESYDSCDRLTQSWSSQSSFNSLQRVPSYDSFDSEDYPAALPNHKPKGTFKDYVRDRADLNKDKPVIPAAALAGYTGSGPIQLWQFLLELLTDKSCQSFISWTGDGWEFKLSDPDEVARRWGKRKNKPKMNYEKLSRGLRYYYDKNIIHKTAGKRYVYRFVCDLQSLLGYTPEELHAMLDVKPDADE
As to the kind of experiment: ETS1 binding intensity (PBM fluorescence) in presence of RUNX1, normalised to ETS1-only experiment (arbitrary fluorescence units); higher = stronger binding. As to conditions: ETS1 concentration 1 nM; RUNX1 concentration 25 nM.
As to TTCTCATCCGGCCGGCTTGCTTTCCCCTGCGGTCGT, the ETS1 binding intensity amounted to 641.

As for GACTCTTCCGGCCCAGAGCTTTCGGAGTGCGGTTGC, the ETS1 binding intensity amounted to 704.

As for TGCCACCTGCTTCCTGCCTGTGTAGCCACAAGGGAC, the ETS1 binding intensity stood at 960.

For the sequence AGCTTGCTTCCTGTCCCCAAAACCCACAGCACACGG, the ETS1 binding intensity stood at 1120.

On to CGAGTCAGGAAATCACAGCTCTGCGGGTGGGCTCCT, for which the ETS1 binding intensity amounted to 623.

With TTTTTTCCGCCTGTAGGGTCACATTGTGGTTGATTG, the ETS1 binding intensity was found to be 725.

Regarding ACACCGGAAGCCCAACAGCATGCCGAGTAACCACCC, the ETS1 binding intensity is 1170.

Consider CAGATTCGTGTTTCCGTGCCCGCAGCTCCGTCAGCT, for which the ETS1 binding intensity is 362.
